A short description of test [1]: P-glycoprotein substrates identified in KB-3-1 adenocarcinoma cell line, qHTS therapeutic library screen (AID 1346986). Note: nearly all actives have a fitted effect of over 60% in size. The conditions noted are these: KB-3-1 parental cells viability, CellTiter-Glo, 72 h; series mostly up to 44.5 µM. In outline: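 Viability read by CellTiter-Glo after 72 h compound exposure in dose-response of KB-3-1 and KB-8-5-11 (P-gp-high) cells. Hits needed AC50 < 10 uM, >50% maximum response and curve class -1.1 to -2.4. Cherry-picks retested ± tariquidar, including pcDNA/MDR-19 HEK-293 pair.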
Background: Quantitative high-throughput screening tests each substance at several concentrations.

A short description of test [2]: P-glycoprotein substrates identified in KB-8-5-11 adenocarcinoma cell line, qHTS therapeutic library screen (AID 1346987). Note: nearly all actives have a fitted effect of over 65% in size. The conditions noted are these: KB-8-5-11 (P-gp overexpressing) viability, CellTiter-Glo, 72 h; series mostly up to 44.5 µM. The gist of the method:
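Compounds are pinned in dose-response onto KB-8-5-11 cells (500 cells/well, colchicine-free medium) and left 72 h at 37 degree C. CellTiter-Glo luminescence then yields AC50 values.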

Test [3] concerns Zika virus NS2B-NS3 protease (unlinked complex). Put plainly: Primary screen GU Rhodamine qHTS for Zika virus inhibitors: Unlinked NS2B-NS3 protease assay (AID 1347159). Note: nearly all actives have a fitted effect of over 60% in size. Note: potency is the fitted concentration of half-maximal effect. The conditions noted are these: Recombinant ZIKV NS2B-NS3 protease, Rhodamine110 substrate fluorescence; series mostly up to 107 µM. The gist of the method:
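Unlinked NS2B/NS3, 25 nM; Rhod110 peptide, 1.5 microM; compounds, up to 114 microM. Reaction run 15 min at RT in 10 mM Tris-HCl pH 8.0, 0.01% Tween 20; kinetic fluorescence change fitted with a 4-parameter Hill model.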

Test [4] relates to Zika virus NS2B-NS3 protease (linked construct). Put plainly: Primary screen NINDS Rhodamine qHTS for Zika virus inhibitors (AID 1347160). Note: nearly all actives have a fitted effect of over 55% in size. The conditions noted are these: purified NS2B-NS3 protease, Rhodamine110 substrate fluorescence; series mostly up to 33.1 µM. The gist of the method: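 Single-chain NS2B-NS3 protease, 25 nM, pH 8.0; compounds preincubated 15 min. Activity: Rhodamine110 release from 1.5 microM substrate over 15 min, room temperature, data fitted to 4-parameter Hill.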

Inconclusive results are not listed. Calls of active or inactive are those of the source. Calls come from the whole dose curve; as a rule, active = well fitted curve in the direction sought with a large enough effect; inconclusive = small, poorly fitted or top-dose-only effect, or another doubt; inactive = no such curve, though single readings can be large; an effect the other way counts as inactive or inconclusive.

`O=C(O)CCc1c(C(=O)O)[nH]c2cc(Cl)cc(Cl)c12`: the Potency entry in test [1], in test [2], in test [3] and in test [4] was “inactive” each time.
Turning to `CC(=O)/C=C/C1(O)C(C)(C)CC(O)CC1(C)O` (centres undefined), the Potency entry in test [1], in test [2], in test [3] and in test [4] was “inactive” throughout.
In the case of `C=C1CCC2[C@](C)(CCC[C@]2(C)C(=O)O)[C@H]1CC/C(C)=C/C(=O)OC` (some centres undefined), the Potency entry in test [1], in test [2] and in test [4] was “inactive” in each case. Also, the Potency in test [3] is 12.6 µM (active).
Regarding `CC1(C)[C@@H]2CC=C(CO[C@@H]3O[C@H](CO[C@@H]4OC[C@H](O)[C@H](O)[C@H]4O)[C@@H](O)[C@H](O)[C@H]3O)[C@H]1C2`, the Potency entry in test [1], in test [2], in test [3] and in test [4] was “inactive” throughout.
Regarding `N#CC1C(=O)N=C(c2cc(Cl)ccc2O)C=C1c1cc(OCc2ccccc2)cc(OCc2ccccc2)c1` (centres undefined), the Potency entry in test [1], in test [2], in test [3] and in test [4] was “inactive” throughout.
As to `COc1cccc(Cn2ncc3c4sc(S(C)=O)cc4n(C)c3c2=O)c1` (centres undefined), the Potency result in test [1], in test [2], in test [3] and in test [4] was “inactive” in each case.
For the molecule `COc1ccnc(CCc2nc3ncccc3[nH]2)c1`, the Potency entry in test [1], in test [2], in test [3] and in test [4] was “inactive” each time.
For the molecule `Cc1cn(C[C@H](N)C(=O)O)c(=O)n(Cc2ccsc2C(=O)O)c1=O`, the Potency entry in test [1], in test [2], in test [3] and in test [4] was “inactive” each time.
As to `C=C1CC23CC1CCC2C12OC(=O)C(C)(C(O)C(O)C1O)C2C3C(=O)O` (centres undefined), the Potency entry in test [1], in test [2], in test [3] and in test [4] was “inactive” each time.
Consider `C=CCc1ccc(O[C@@H]2O[C@H](CO)[C@@H](O)[C@H](O)[C@H]2O)c(O[C@@H]2O[C@H](CO)[C@@H](O)[C@H](O)[C@H]2O)c1`, for which the Potency result in test [1], in test [2], in test [3] and in test [4] was “inactive” each time.
As to `CC(NC(=O)[C@H](Cc1ccccc1)NC(=O)OCc1ccccc1)C(=O)CF` (some centres undefined), the Potency entry in test [1], in test [2], in test [3] and in test [4] was “inactive” throughout.
On to `CC1=CC(=O)[C@]2(O[C@@H]3O[C@@H](C)[C@H](O)[C@@H](O)[C@H]3O)C=CO[C@@H](O[C@@H]3O[C@H](CO)[C@@H](O)[C@H](O)[C@H]3O)[C@H]12`, for which the Potency result in test [1], in test [2], in test [3] and in test [4] was “inactive” each time.
Consider `C=C(C)[C@@H]1CC[C@]2(CO)CC[C@]3(C)[C@H](CC[C@@H]4[C@@]5(C)CC[C@H](O)C(C)(C)[C@@H]5CC[C@]43C)[C@@H]12`, for which the Potency result in test [1], in test [2] and in test [4] was “inactive” each time.
Regarding `CC(C)CC[C@@H](O)[C@](C)(O)[C@H]1CC[C@@]2(O)C3=CC(=O)[C@@H]4C[C@@H](O)[C@@H](O)C[C@]4(C)[C@H]3CC[C@]12C`, the Potency entry in test [1], in test [2], in test [3] and in test [4] was “inactive” in each case.
Turning to `CC1(C)CC[C@]2(C(=O)O)CC[C@]3(C)C(=CCC4[C@@]5(C)C[C@@H](O)[C@H](O)[C@@](C)(CO)C5[C@H](O)C[C@]43C)[C@@H]2C1` (some centres undefined), the Potency result in test [1], in test [2], in test [3] and in test [4] was “inactive” throughout.
As to `CC(C)(O)C1OC1C1=CC(=O)C2(C)OC2C1O` (centres undefined), the Potency result in test [1], in test [2], in test [3] and in test [4] was “inactive” throughout.
For `CC/C=C\[C@H](O)[C@H](O)C1=C(C)C(=O)[C@]2(O1)C(=O)N[C@@](O)(C(=O)c1ccccc1)[C@@H]2O`, the Potency result in test [1], in test [2], in test [3] and in test [4] was “inactive” throughout.
As for `CC(=O)O[C@@H]1[C@@H](O)[C@H](C)O[C@@H](O[C@H]2[C@@H]3C=CO[C@@H](O[C@@H]4O[C@H](CO)[C@@H](O)[C@H](O)[C@H]4OC(C)=O)[C@@H]3[C@@]3(CO)O[C@@H]23)[C@@H]1OC(=O)/C=C/c1ccc(O)cc1`, the Potency result in test [1], in test [2], in test [3] and in test [4] was “inactive” in each case.
As to `C=C[C@H]1[C@H](O[C@@H]2O[C@H](CO)[C@@H](O)[C@H](O)[C@H]2O)OC=C2C(=O)N3Cc4c([nH]c5ccccc5c4=O)[C@@H]3C[C@H]21`, the Potency entry in test [1], in test [2], in test [3] and in test [4] was “inactive” each time.
Turning to `FC(F)(F)Oc1ccc(-c2ccc3nnc(C(F)(F)F)n3c2)cc1`, the Potency result in test [1], in test [2], in test [3] and in test [4] was “inactive” in each case.
As for `C/C=C(\C)C(=O)OC[C@H]1O[C@@H](O[C@H]2[C@@H](O[C@H]3O[C@H](COC(=O)/C(C)=C/C)[C@@H](O)[C@H](O)[C@H]3O[C@@H]3O[C@H](CO)[C@@H](O)[C@H](OC(=O)/C(C)=C/C)[C@H]3O)O[C@H](COC(=O)/C(C)=C/C)[C@@H](O)[C@@H]2O)[C@H](O)[C@@H](O)[C@@H]1O`, the outcome in test [1] and in test [2] was “inactive [at 9.29 µM]” throughout. For the same molecule, the Potency result in test [3] and in test [4] was “inactive” in each case.
On to `CC(C)C1CCC(CO)=CC1/C=C(\CO)C(=O)OCC1(O)CCC(C(C)C)C2C=C(C(=O)O)COC(=O)C21` (centres undefined), for which the Potency result in test [1], in test [2] and in test [4] was “inactive” in each case.
With `CC(C)=CCC[C@](C)(O[C@@H]1O[C@H](CO[C@@H]2O[C@@H](CO)[C@H](O)[C@H]2O)[C@@H](O)[C@H](O)[C@H]1O)[C@H]1CC[C@]2(C)[C@@H]1[C@H](O)C[C@@H]1[C@@]3(C)CC[C@H](O[C@@H]4O[C@H](CO)[C@@H](O)[C@H](O)[C@H]4O[C@@H]4O[C@H](CO)[C@@H](O)[C@H](O)[C@H]4O)C(C)(C)[C@@H]3CC[C@]12C`, the Potency entry in test [1], in test [3] and in test [4] was “inactive” in each case.
